Experimental data: PubChem BioAssay (Tox21)
Records with an inconclusive call do not appear. A call without a number means that no potency is given here. More than one record can exist for a structure, and the calls need not agree. Activity calls are given as the source filed them. Calls follow the shape of the full dose curve.
Potency is read from the fitted curve at half-maximal effect.

The compounds below were run against 5-hydroxytryptamine receptor 2A (Homo sapiens) (UniProt P28223) (assay: 5-hydroxytryptamine receptor 2A (HTR2A) small molecule agonists, cell-based qHTS assay (AID 1963587; also: nearly all actives have a fitted effect of over 30% in size)). Conditions: HTR2A-CHO cells, calcium flux fluorescence, agonist mode; series mostly up to 76.8 µM.
5-hydroxytryptamine receptor 2A (Homo sapiens), sequence (P28223 whole entry, looked up): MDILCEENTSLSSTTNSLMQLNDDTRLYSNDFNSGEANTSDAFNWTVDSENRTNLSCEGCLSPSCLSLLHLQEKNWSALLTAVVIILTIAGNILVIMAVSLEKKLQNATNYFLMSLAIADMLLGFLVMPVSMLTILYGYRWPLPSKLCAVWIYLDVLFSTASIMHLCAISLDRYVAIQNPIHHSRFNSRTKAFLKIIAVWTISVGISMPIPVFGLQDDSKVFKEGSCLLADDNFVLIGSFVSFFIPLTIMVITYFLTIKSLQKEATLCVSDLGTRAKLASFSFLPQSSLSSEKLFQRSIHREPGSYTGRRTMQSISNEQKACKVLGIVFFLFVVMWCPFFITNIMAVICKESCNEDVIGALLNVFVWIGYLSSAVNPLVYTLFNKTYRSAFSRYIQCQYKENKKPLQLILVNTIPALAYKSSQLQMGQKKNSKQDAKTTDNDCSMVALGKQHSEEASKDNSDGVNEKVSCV
From the text: National Center for Advancing Translational Sciences [NCATS]
Division of Preclinical Innovation [DPI]
U.S. Environmental Protection Agency [EPA]
National Institutes of Environmental Health Sciences [NIEHS]
National Toxicology Program [NTP]
U.S. Food and Drug Administration [FDA]
The HTR2A receptor is a subtype of the 5-HT2 receptor that belongs to the serotonin receptor family and is a G protein-coupled receptor (GPCR). The HTR2A-CHO cell line stably expressing human 5-hydroxytryptamine receptor 2A (HTR2A) can be used for screening agonists of interactions between 5-HT2 and its ligands. The HTR2A-CHO calcium flux assay is a homogeneous fluorescence-based assay for detecting the intracellular calcium level using FDSS kinetic plate reader system.
HTR2A-CHO cells were dispensed at 2000 cells/3uL/well in 1536-well black-clear bottom plates using a Multidrop Dispenser. After the assay plates were incubated at a 37 C/5% CO2 incubator for 18 h, 3 uL of Dye Loading Buffer was transferred to the assay plate by a Flying Reagent Dispenser. The assay plates were incubated at 37 C for 1h. For agonist mode, 23 nL of compounds dissolved in DMSO, positive controls or DMSO only was transferred to the assay plate by a pin tool. The fluorescence intensity in the plates was measured using FDSS 7000EX kinetic plate reader for 2 min at 1 sec intervals.
With `CCCCNC(=O)NS(=O)(=O)c1ccc(C)cc1` the Potency was “inactive”.
`O=C(O)CCCCCCCC(=O)O` was tested, and the Potency was “inactive”.
In the case of `CCCCCCCCCCCCN`, the Potency is reported as 24.5 µM (active) and inactive.
`CC1(C)OC(=O)NC1=O` was tested, and the Potency was “inactive”.
For `C=CCOC(=O)c1ccccc1C(=O)OCC=C`, the Potency was “inactive”.
`C=C(C)C(=O)OCCCCCC` was tested, and the Potency was “inactive”.
In the case of `Cc1c(N(C)C)c(=O)n(-c2ccccc2)n1C`, the Potency is reported as “inactive”.
`C=C(C)C(=O)O[C@H]1C[C@@H]2CC[C@@]1(C)C2(C)C` was tested, and the Potency was “inactive”.
In the case of `Cc1ncc(CO)c(CO)c1O`, the Potency is reported as “inactive”.
`CC(C)OP(=O)(CP(=O)(OC(C)C)OC(C)C)OC(C)C` was tested, and the Potency was “inactive”.
`Brc1nc2ccccc2s1` was tested, and the Potency was “inactive”.
For `OCCCc1ccccc1`, the Potency was “inactive”.
`CCCCC(CC)COC(=O)C(C#N)=C(c1ccccc1)c1ccccc1` (stereo not given) was tested, and the Potency was “inactive”.
`CCCCCCCCCC` was tested, and the Potency was “inactive”.
In the case of `C=CCCCCCCCCC(=O)O`, the Potency is reported as “inactive”.
For `NCCS(=O)(=O)O`, the Potency was “inactive”.
With `CCCCCCCC=O` the Potency was “inactive”.
`O=C(CC(C(=O)OC1CCCCC1)S(=O)(=O)O)OC1CCCCC1` (stereo not given) was tested, and the Potency was “inactive”.
`C[Si](C)(C)O[Si](C)(C)C` was tested, and the Potency was “inactive”.
For `CCc1cc(C(N)=S)ccn1`, the Potency was “inactive”.
In the case of `CC/C=C(\C(=O)N[C@@H]1C(=O)N2C(C(=O)OCOC(=O)C(C)(C)C)=C(COC(N)=O)CS[C@H]12)c1csc(N)n1`, the Potency is reported as “inactive”.
With `NCCOCCO` the Potency was “inactive”.
For `CC1(C)CC(N)CC(C)(CN)C1` (stereo not given), the Potency was “inactive”.
For `O=C(Cl)c1c(Cl)c(Cl)c(C(=O)Cl)c(Cl)c1Cl`, the Potency was “inactive”.
`CCCCCCCCCCCCc1ccccc1O` was tested, and the Potency was “inactive”.
`COc1ccc(C(=O)c2ccccc2O)c(O)c1` was tested, and the Potency was “inactive”.
With `CC(=O)OCC(=O)[C@@]12N=C(C)O[C@@H]1C[C@H]1[C@@H]3CCC4=CC(=O)C=C[C@]4(C)[C@H]3[C@@H](O)C[C@@]12C` the Potency was “inactive”.
For `Nc1ccn([C@H]2CC[C@@H](CO)O2)c(=O)n1`, the Potency was “inactive”.
In the case of `COC(=O)CCC(=O)OC`, the Potency is reported as “inactive”.
With `CCCCCCCCCCCCS` the Potency was “inactive”.
With `Cc1ccc(O)c(-n2nc3ccccc3n2)c1` the Potency was “inactive”.
In the case of `CC(O)CC(C)(C)O` (stereo not given), the Potency is reported as “inactive”.
With `O=C(Oc1ccccc1)c1ccccc1O` the Potency was “inactive”.
With `O=C1CCCCCN1` the Potency was “inactive”.
With `CC(=O)[C@H]1CC[C@H]2[C@@H]3CC=C4C[C@@H](O)CC[C@]4(C)[C@H]3CC[C@]12C` the Potency was “inactive”.
In the case of `CCCC(O)C(CC)CO` (stereo not given), the Potency is reported as “inactive”.
With `CCCCOCCOCCSC#N` the Potency was “inactive”.
In the case of `CC(=O)OC/C=C(C)/C=C/C=C(C)/C=C/C1=C(C)CCCC1(C)C`, the Potency is reported as “inactive”.
For `c1ccncc1`, the Potency was “inactive”.
`CCC(C)(O)CCCC(C)C` (stereo not given) was tested, and the Potency was “inactive”.
